HepG2 viability = HepG2 cytotoxicity, counter-screen for TGF-b inhibitors | Potency, µM (titrated, usually from 46.1 µM), for inactives: top-dose activity change, negative = cytotoxicity, most hits filed as cytotoxic | HepG2 CAGA-GFP viability, ATP luminescence, 18 h | 410,000 compounds, 0.76% hits
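CellTiter-Glo luminescence gave cytotoxicity after 18 hours at 37 degrees C. The cells were HepG2 CAGA-GFP in 1% FBS DMEM, stimulated with 500 pg/mL TGF-beta after compound addition. %Activity was normalised to no-cell wells (complete cell-killing) and DMSO (no toxicity), and curves were fitted and classified.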
TGFb SMAD3 inh = TGF-b pathway inhibition; HepG2 CAGA-GFP TGF-b/SMAD3 reporter, GFP fluorescence, 18 h; TGF-beta stimulated, 500 pg/mL final; AID 588855; Potency, µM (highest dose often 46.1 µM), for the others: at the top dose activity, negative = inhibition, most hits filed as inhibitors; 410,000 compounds, 1.2% hits; further: on the % scale 0 is the no-effect control and ±100 the full control effect; nearly all actives have a fitted effect of over 65% in size
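Inhibition was scored as loss of TGF-beta-induced (500 pg/mL final, 18 hours, 37 degrees C) GFP in HEPG2 cells carrying a CAGA-GFP reporter, in DMEM with 1% FBS. Well GFP was summed per cell; Activity was normalised to unstimulated and stimulated DMSO wells, then concentration-response fitting.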
DT40 TDP1 CPT = growth inhibition of DT40 Tdp1-/-;hTDP1 cells with camptothecin (screen for TDP1 inhibitors) | chicken DT40 Tdp1-/-;hTDP1 cells + 20 nM CPT, ATP luminescence, 48 h | Potency, µM (series often up to 46.2 µM), without a hit: at the top dose activity change, negative = growth inhibition, usual class: inhibitors | 420,000 compounds, 12% hits; further: on the % scale 0 is the no-effect control and ±100 the full control effect; nearly all actives have a fitted effect of over 55% in size
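Chicken DT40 Tdp1-/- cells complemented with human TDP1, 400 cells/well, exposed to compounds plus 20 nM camptothecin for at least 48 h at 37 C; viability read as ATP content by CellTiter-Glo luminescence.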
TDP1 cell noCPT = qHTS for Inhibitors of human tyrosyl-DNA phosphodiesterase 1 (TDP1): qHTS in cells in absence of CPT. DT40 Tdp1-/- hTDP1 cells, no CPT, ATP luminescence, 48 h. Potency, µM (doses to about 46.2 µM), for inactives: top-dose activity change, negative = growth inhibition, most hits filed as inhibitors. 420,000 compounds, 15% hits. AID 686978, 2013; further: on the % scale 0 is the no-effect control and ±100 the full control effect; nearly all actives have a fitted effect of over 55% in size
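Luminescent ATP content (CellTiter-Glo) served as the growth readout. Knockout chicken DT40 cells expressing human TDP1 were exposed to compounds without camptothecin for a minimum 48 hr at 37 °C.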
HT1080 IDH1KD tx = toxicity to HT-1080 IDH1 knockdown cells (counter line); AID 686971; HT-1080 IDH1 knockdown viability, ATP luminescence, 48 h; Potency, µM (series often up to 46.1 µM), for the others: at the top dose activity, negative = toxicity, actives largely listed as cytotoxic; 360,000 compounds, 2% hits;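 further: 0% = DMSO wells and -100% = cell-free medium wells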
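Using the IDH1-knockdown HT-1080 line run in the same batch and compound series as the NT line, viability after 48 h at 37 °C was determined by CellTiter-Glo luminescence and expressed as % activity.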
HT1080-NT tox = kills 2HG-producing HT-1080-NT fibrosarcoma cells; HT-1080-NT fibrosarcoma viability, CellTiter-Glo ATP luminescence, 48 h; Potency, µM (titrated, usually from 46.1 µM), for the others: at the highest dose activity, negative = less viability, usual class: cytotoxic; 360,000 compounds, 1.6% hits; AID 686970;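 further: NT is the 2HG producing partner of a matched IDH1 knockdown line; 0% = DMSO-treated cells and -100% = media-only wells without cells; nearly all actives have a fitted effect of over 55% in size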
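A 48-hour cytotoxicity screen used HT-1080-NT cells plated 2 hours before compound delivery. ATP-based CellTiter-Glo luminescence measured viability, normalized to DMSO and no-cell controls.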
Active calls of the source: *; ! = repeats disagree; [ ] = another dose, or the depositor's remark. In the library only some 17% were active in any assay of this set; here they are far more common. The call rests on the fitted dose curve; in most records, active means well fitted curve in the direction sought with a large enough effect; inconclusive means small, poorly fitted or top-dose-only effect, or another doubt; inactive means no such curve, though single readings can be large; an effect the other way counts as inactive or inconclusive. Potency means the concentration at half of the fitted maximal effect.

Screening O=C(NCCc1ccccc1)c1coc(=O)c(Br)c1 returned HepG2 viability -19%, TGFb SMAD3 inh inconclusive, DT40 TDP1 CPT 0.82µM*, TDP1 cell noCPT 0.58µM*, HT1080 IDH1KD tx 23µM* and HT1080-NT tox 21µM*.
O=C(Nc1cc(-c2ccccc2)sc1C(=O)O)c1cccc(F)c1 was read as HepG2 viability -33%, TGFb SMAD3 inh inconclusive, DT40 TDP1 CPT inconclusive, TDP1 cell noCPT 15µM*, HT1080 IDH1KD tx -12% and HT1080-NT tox -12%.
`O=C(Cc1cccc(NC(=O)C2CCN(C(=O)c3ccccc3)CC2)c1)Nc1cccc(C(=O)N2CCOCC2)c1` gave HepG2 viability -27%, TGFb SMAD3 inh -15%, DT40 TDP1 CPT 15%, TDP1 cell noCPT -3%, HT1080 IDH1KD tx 6% and HT1080-NT tox 13%.
Cn1c(SCC(=O)Nc2nccs2)nnc1-c1ccc(S(=O)(=O)N2CCCC2)cc1 was read as HepG2 viability 3%, TGFb SMAD3 inh 0%, DT40 TDP1 CPT -10%, TDP1 cell noCPT -19%, HT1080 IDH1KD tx 12% and HT1080-NT tox 11%.
CCC1=NN2C(=N)/C(=C\c3cccn3-c3c(C)cccc3C)C(=O)N=C2S1 was read as HepG2 viability -21%, TGFb SMAD3 inh -7%, DT40 TDP1 CPT inconclusive, TDP1 cell noCPT 3.7µM*, HT1080 IDH1KD tx -1% and HT1080-NT tox -7%.
CCCCN(C)C(=O)CSc1nc2ccccc2nc1Cc1ccc(C)cc1 was read as HepG2 viability -40%, TGFb SMAD3 inh inconclusive, DT40 TDP1 CPT inconclusive and TDP1 cell noCPT 16µM*.
O=C1NC[C@@H](CCCCN2C[C@H](Cc3ccc(O)cc3)N(CCc3ccc(O)cc3)C(=O)C2=O)N(CCc2ccccc2)C1=O was read as DT40 TDP1 CPT -19%, TDP1 cell noCPT -27%, HT1080 IDH1KD tx 20% and HT1080-NT tox 11%.
`Cc1ccc(Cl)cc1NC(=O)c1ccc(-c2nc(CSc3ccccc3)c(C)o2)cc1` gave HepG2 viability -22%, TGFb SMAD3 inh -18%, DT40 TDP1 CPT 9.2µM* and TDP1 cell noCPT 6.5µM*.
For CC(C)NC(=O)CC(=O)NN=C1CCCCC1 the results were HepG2 viability 0%, TGFb SMAD3 inh 2%, DT40 TDP1 CPT 27%, TDP1 cell noCPT -1%, HT1080 IDH1KD tx -3% and HT1080-NT tox 17%.
Cc1ccc(N/N=C(\Cc2nc3ccccc3[nH]2)c2ccccc2)cc1 was read as HepG2 viability -1%, TGFb SMAD3 inh inconclusive, DT40 TDP1 CPT 0.82µM*, TDP1 cell noCPT 0.65µM*, HT1080 IDH1KD tx 0.92µM* and HT1080-NT tox 1.3µM*.
`O=C(CN1C(=O)C2C3C=CC(C4CC34)C2C1=O)Nc1cccc2ncccc12` (stereo unspecified) gave HepG2 viability -2%, TGFb SMAD3 inh 13%, DT40 TDP1 CPT 21µM*, TDP1 cell noCPT -27%, HT1080 IDH1KD tx 9% and HT1080-NT tox 14%.
For CCOC(=O)c1nnn(-c2nonc2N)c1-c1ccc(OCC)cc1 the results were HepG2 viability -2%, TGFb SMAD3 inh -10%, DT40 TDP1 CPT -4%, TDP1 cell noCPT -28%, HT1080 IDH1KD tx -9%[9.24 µM] and HT1080-NT tox -8%.
O=C(CCC1CCCCC1)Nc1ccc(C(=O)c2ccncc2)cc1 was read as HepG2 viability 4%, TGFb SMAD3 inh -4%, DT40 TDP1 CPT inconclusive, TDP1 cell noCPT inconclusive, HT1080 IDH1KD tx 0% and HT1080-NT tox -4%.
For Cc1ccc(CNc2c(C)c(C)nc3nncn23)cc1 the results were HepG2 viability -33%, TGFb SMAD3 inh -12%, DT40 TDP1 CPT 4.1µM* and TDP1 cell noCPT 1.2µM*.
For COc1cc(C(=O)O/N=C2\C=CC(=O)C=C2C)cc(OC)c1OC the results were HepG2 viability 0%, TGFb SMAD3 inh -11%, DT40 TDP1 CPT 12µM*, TDP1 cell noCPT inconclusive, HT1080 IDH1KD tx 15% and HT1080-NT tox 5%.
Screening CCNCc1ccccc1OCc1ccccc1 returned HepG2 viability 0%, TGFb SMAD3 inh 1%, DT40 TDP1 CPT -24%, TDP1 cell noCPT 8%, HT1080 IDH1KD tx -7% and HT1080-NT tox -11%.
For O=C(c1ccc2c(c1)N(Cc1ccc(Cl)cc1)C(=O)c1ccccc1S2=O)N1CCC(Cc2ccccc2)CC1 (stereo unspecified) the results were HepG2 viability -41%, TGFb SMAD3 inh inconclusive, DT40 TDP1 CPT 12µM* and TDP1 cell noCPT 9.2µM*.
`O=C1c2cccnc2C(=O)N1c1nc(-c2ccccc2)cs1` gave HepG2 viability -4%, TGFb SMAD3 inh 2%, DT40 TDP1 CPT -21% and TDP1 cell noCPT -29%.
`Cc1nn(Cc2ccccc2)c(C)c1C(=O)NCCN1C(=O)S/C(=C\c2ccccc2)C1=O` gave HepG2 viability -5%, TGFb SMAD3 inh -1%, DT40 TDP1 CPT 21µM*, TDP1 cell noCPT inconclusive, HT1080 IDH1KD tx 10% and HT1080-NT tox 0%.
`COc1cc(C(=O)NC2CC(C)CC(C)(C)C2)cc(OC)c1OC` (stereo unspecified) gave HepG2 viability -22%, TGFb SMAD3 inh inconclusive, DT40 TDP1 CPT -27%, TDP1 cell noCPT inconclusive, HT1080 IDH1KD tx 11% and HT1080-NT tox 1%.
`Cc1cc(N2CCCCC2)nc(NCc2ccccc2)n1` gave HepG2 viability -5%, TGFb SMAD3 inh inconclusive, DT40 TDP1 CPT 10µM*, TDP1 cell noCPT 7.3µM*, HT1080 IDH1KD tx inconclusive and HT1080-NT tox -16%.
Screening CN(C)c1ccc(/C=N/NC(=O)c2ccc(NC(=O)c3ccccc3)cc2)cc1 returned HepG2 viability -4%, TGFb SMAD3 inh -14%, DT40 TDP1 CPT 23%, TDP1 cell noCPT inconclusive, HT1080 IDH1KD tx -17% and HT1080-NT tox -6%.
`N#Cc1ccc(C2CC(OCCF)=CC(=O)O2)cc1` (stereo unspecified) gave DT40 TDP1 CPT 1%, TDP1 cell noCPT 2%, HT1080 IDH1KD tx 7% and HT1080-NT tox 4%.
